Reference: the supplement of paper PMC10646978
± gives the standard deviation.

Experiments:
Conditions in all cases: modulator concentration 10 µM
[1] = test system: RAW-Dual (murine macrophage reporter line); experiment: NF-kB reporter (SEAP) activity fold change vs agonist alone; higher = enhanced NF-kB activity
Method in brief: (§1)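 RAW-Dual murine macrophage reporter cells were plated at 50 000 per well in 384-well plates, pin-transferred compound to 10 μM final, and pre-incubated for 1 hour at 37 °C before a PRR agonist was added and the cells incubated overnight. NF-κB activity was read from supernatant SEAP with QUANTI-Blue at 620 nm absorbance, and IRF activity from Lucia luciferase with QUANTI-Luc by luminescence. Each signal was expressed as fold change by dividing by the mean agonist-only control on the same plate. Two replicate plates were averaged, with errors obtained by propagation.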

[2] = test system: RAW-Dual (murine macrophage reporter line); experiment: IRF reporter (Lucia luciferase) activity fold change vs agonist alone; higher = enhanced IRF activity
Method in brief: as §1

[3] = test system: RAW-Dual (murine macrophage reporter line); experiment: viability score (confluency relative to resting cells, overnight) (fraction); higher = more viable, active = viable (0.7 or more)
Method in brief: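 A compound met the cutoff when both of two confluency masks exceeded 70% of resting cells. Those masks were made with IncuCyte software from IncuCyte images of RAW-Dual macrophages treated overnight at 10 μM final. This is the basis of the viability score, which is confluency relative to resting cells.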

[4] = agonist: CpG ODN 1826 0.5 ug/mL

Row | Compound | NF-kB reporter [1, 4] | NF-kB reporter ([1]; agonist: LPS 0.1 ug/mL) | NF-kB reporter ([1]; agonist: MPLA […]) | IRF reporter ([2]; agonist: 3'3'-cGAMP 10 ug/mL) | IRF reporter ([2]; agonist: LPS 0.1 ug/mL) | IRF reporter ([2]; agonist: MPLA […]) | viability score [3]
1 | O=C(Cc1ccc([N+](=O)[O-])cc1)NN=Cc1cccnc1 | 1.05 ± 0.083 | 1.02 ± 0.074 | 0.972 ± 0.041 | 0.86 ± 0.066 | 1.09 ± 0.053 | 1.03 ± 0.14 | 1 (active)
2 | CCOC(=O)C1=C(C)NC(C)=C(C(=O)OCC)C1c1ccco1 | 1.03 ± 0.09 | 1.01 ± 0.066 | 1.14 ± 0.087 | 0.82 ± 0.16 | 0.999 ± 0.12 | 0.888 ± 0.28 | 0.996 (active)
3 | c1ccc(CCn2c(COc3ccccc3)nc3ccccc32)cc1 | 1.01 ± 0.16 | 0.987 ± 0.13 | 1.16 ± 0.16 | 1.21 ± 0.043 | 1.24 ± 0.16 | 1.34 ± 0.29 | 1.01 (active)
4 | NCC(=O)O | 0.965 ± 0.073 | 0.999 ± 0.064 | 0.96 ± 0.021 | 0.912 ± 0.068 | 1.02 ± 0.12 | 1.23 ± 0.21 | 1 (active)
5 | O=C1[C@H](CC[C@H](O)c2ccc(F)cc2)[C@@H](c2ccc(O)cc2)N1c1ccc(F)cc1 | 1.11 ± 0.11 | 1.05 ± 0.051 | 1.29 ± 0.12 | 0.927 ± 0.063 | 0.98 ± 0.084 | 1.21 ± 0.11 | 0.97 (active)
6 | O=C(c1ccc(Cl)cc1)c1ccc(N2CCCCC2)c([N+](=O)[O-])c1 | 1 ± 0.17 | 1.11 ± 0.15 | 1.01 ± 0.097 | 0.957 ± 0.064 | 1.27 ± 0.27 | 1.33 ± 0.27 | 0.998 (active)
7 | CC(C)CC(C(=O)Nc1cccc(O)c1)N1C(=O)c2ccccc2C1=O (stereo not drawn) | 0.947 ± 0.076 | 1.04 ± 0.099 | 1.16 ± 0.083 | 1.04 ± 0.04 | 1.64 ± 0.15 | 1.63 ± 0.14 | 0.913 (active)
8 | CN1CCN(CCCN2c3ccccc3Sc3ccc(S(=O)(=O)N(C)C)cc32)CC1 [Prestw-149] | 0.413 ± 0.053 | 0.958 ± 0.052 | 1.82 ± 0.044 | 0.936 ± 0.051 | 0.851 ± 0.078 | 1.55 ± 0.16 | 0.149 (inactive)
9 | COc1ccccc1C(=O)Nc1cnc(N2CCN(c3ccccn3)CC2)nc1 | 0.887 ± 0.038 | 1.02 ± 0.12 | 1.2 ± 0.066 | 0.913 ± 0.086 | 0.991 ± 0.21 | 1.12 ± 0.43 | 0.877 (active)
10 | CC(C)n1cnc(S(=O)(=O)N2CCC(S(=O)(=O)Cc3ccccc3)CC2)c1 | 0.891 ± 0.05 | 0.891 ± 0.072 | 1.02 ± 0.055 | 1.06 ± 0.062 | 1.3 ± 0.3 | 1.37 ± 0.34 | 1 (active)
11 | O=C(NCC1(O)CCOc2ccccc21)c1ccccc1C(F)(F)F (stereo not drawn) | 1.85 ± 0.095 | 1.31 ± 0.24 | 1.95 ± 0.67 | 0.687 ± 0.44 | 0.669 ± 0.34 | 0.721 ± 0.084 | 0.574 (inactive)
12 | O=C1c2ccccc2C(=O)C1c1ccccn1 | 0.912 ± 0.069 | 1.08 ± 0.087 | 0.993 ± 0.021 | 0.897 ± 0.055 | 0.976 ± 0.075 | 0.95 ± 0.091 | 0.987 (active)
13 | COC(=O)c1ccc2c(c1)NC(=O)/C2=C(\Nc1ccc(N(C)C(=O)CN2CCN(C)CC2)cc1)c1ccccc1 | 1.34 ± 0.2 | 1.18 ± 0.27 | 1.02 ± 0.063 | 0.325 ± 0.024 | 0.851 ± 0.14 | 0.474 ± 0.041 | 0.998 (active)
14 | S=C(NCc1ccc2c(c1)OCO2)N1CCN(c2ncnc3c2oc2ccccc23)CC1 | 0.943 ± 0.19 | 1.6 ± 0.5 | 2.24 ± 0.18 | 0.623 ± 0.021 | 1.35 ± 0.27 | 1.96 ± 0.42 | 0.958 (active)
